Assay results reported in PubChem BioAssay.

Experiments:
[1] = system: Human papillomavirus type 1a protein E7 (residues 44-93); experiment: HPV1a E7 fragment binders on microarrays, primary screen, biochemical, small-molecule microarray, residues 44-93, 635 nm fluorescence (AID 1108); conditions: small-molecule microarray binding, fluorescence 635 nm; higher = more signal;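 further: E7 fragment applied at 1 µg/mL in TBST for 1 h at 4 C; score combines spot fluorescence with its signal to noise ratio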
[2] = modulators of HCV replicon luciferase signal, primary screen, HCV replication inhibitor project, Huh7 cells, luciferase reporter (AID 1109); conditions: 48 h, higher = more signal;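 further: huh7 hepatoma cells harbouring a luciferase neomycin HCV replicon reporter; luciferase luminescence as measure of HCV replicon replication; test concentration not given here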
[3] = biological target: Left-right determination factor 2 (Homo sapiens) (UniProt O00292); experiment: LEFTY2 binders on small-molecule microarrays, primary screen, biochemical, small-molecule microarray, 635 nm fluorescence scan (AID 1110); conditions: LEFTY2 binding, higher = more signal
[4] = biological target: Calmodulin-1 (Homo sapiens) (UniProt P0DP23); experiment: CALM1 binders on microarrays, EGTA buffer, profiling panel, biochemical, small-molecule microarray, Cy5-labelled CALM1 (AID 1111); conditions: Cy5-CALM1 binding fluorescence, higher = more signal;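 further: labelled calmodulin applied in Tris saline Tween buffer holding calcium plus EGTA and DTT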
[5] = biological target: Calmodulin-1 (Homo sapiens) (UniProt P0DP23); experiment: calcium-bound CALM1 binders on microarrays, profiling panel, artefact control for SMM control-protein annotation, biochemical, small-molecule microarray, Cy5-labelled CALM1, plus calcium (AID 1112); conditions: Cy5-CALM1 binding fluorescence, higher = more signal;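 further: score merges spot fluorescence with signal to noise from triplicate slides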
[6] = small-molecule microarray binders of probe aWnt5a, primary screen, biochemical, biotinylated probe, 635/667 nm fluorescence (AID 1113); conditions: higher = more signal;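 further: score merges 667 nm fluorescence intensity with signal-to-noise per printed feature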
[7] = small-molecule microarray binders of probe aShh, primary screen, biochemical, biotinylated probe, 635/667 nm fluorescence (AID 1114); conditions: higher = more signal;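 further: probe is biotin-labelled aShh protein from a stem cell growth factor screen; measures binding of labelled protein to compounds printed on the slide; score merges feature fluorescence at 667 nm with signal-to-noise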
[8] = small-molecule microarray binders of probe aNog, primary screen, biochemical, biotinylated probe, 635/667 nm fluorescence (AID 1115); conditions: higher = more signal;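 further: probe is biotinylated aNog protein used at 0.15 µg/mL for 1 h at 4 C; z-score combines 667 nm fluorescence of each spot with its signal to noise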
[9] = biological target: Torsin-1A-interacting protein 1 (Homo sapiens) (UniProt Q5JTV8); experiment: LAP1 binders from COS7 cell lysate, primary screen, small-molecule microarray, 635/667 nm fluorescence (AID 1116); conditions: COS7-hLAP1 lysate binding, 635 nm fluorescence, higher = more signal
[10] = biological target: Alpha-bungarotoxin (Bungarus multicinctus) (UniProt P60615); experiment: alpha-bungarotoxin binders on microarray, profiling panel, artefact control for SMM control protein annotation, biochemical, small-molecule microarray, Alexa647 label, 635/667 nm fluorescence (AID 1117); conditions: alpha-BTX-A647 binding fluorescence, higher = more signal
Chain of Alpha-bungarotoxin (Bungarus multicinctus) (P60615 whole entry, looked up): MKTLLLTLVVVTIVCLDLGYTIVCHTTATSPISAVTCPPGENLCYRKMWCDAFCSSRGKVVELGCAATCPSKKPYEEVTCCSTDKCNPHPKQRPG

Chain of Left-right determination factor 2 (Homo sapiens) (O00292 whole entry, looked up): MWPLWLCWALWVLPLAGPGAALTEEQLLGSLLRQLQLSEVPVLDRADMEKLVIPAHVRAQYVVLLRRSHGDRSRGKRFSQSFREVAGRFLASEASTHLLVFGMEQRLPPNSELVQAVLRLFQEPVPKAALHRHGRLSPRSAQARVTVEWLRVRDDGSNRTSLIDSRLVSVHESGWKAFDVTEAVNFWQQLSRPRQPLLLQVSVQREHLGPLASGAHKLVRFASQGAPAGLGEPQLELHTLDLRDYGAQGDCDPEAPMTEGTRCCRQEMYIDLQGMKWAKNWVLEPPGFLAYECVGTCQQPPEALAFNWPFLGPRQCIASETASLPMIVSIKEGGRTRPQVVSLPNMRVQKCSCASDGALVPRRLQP
Chain of Torsin-1A-interacting protein 1 (Homo sapiens) (Q5JTV8 whole entry, looked up): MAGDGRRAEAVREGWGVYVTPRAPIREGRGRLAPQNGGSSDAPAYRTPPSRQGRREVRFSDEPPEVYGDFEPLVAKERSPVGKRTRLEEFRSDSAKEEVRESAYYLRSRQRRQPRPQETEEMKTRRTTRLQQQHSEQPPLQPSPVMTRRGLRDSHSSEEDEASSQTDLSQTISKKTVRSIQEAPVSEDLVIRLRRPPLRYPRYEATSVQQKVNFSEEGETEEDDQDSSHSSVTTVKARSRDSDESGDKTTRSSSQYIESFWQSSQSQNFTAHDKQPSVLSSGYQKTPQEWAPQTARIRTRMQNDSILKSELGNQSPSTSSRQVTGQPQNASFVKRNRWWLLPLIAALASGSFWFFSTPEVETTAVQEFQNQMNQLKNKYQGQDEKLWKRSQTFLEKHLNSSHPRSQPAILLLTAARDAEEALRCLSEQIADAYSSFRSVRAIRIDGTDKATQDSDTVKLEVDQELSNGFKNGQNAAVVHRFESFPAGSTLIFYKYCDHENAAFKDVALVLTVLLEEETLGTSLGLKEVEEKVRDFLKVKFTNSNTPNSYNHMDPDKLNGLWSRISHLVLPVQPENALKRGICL

Row | Structure (SMILES) | composite z-score [1] | z-score [2] | composite z-score [3] | composite z-score [4] | composite z-score [5] | composite z-score [6] | composite z-score [7] | composite z-score [8] | composite z-score [9] | composite z-score [10]
1 | O=c1cccc(-c2ccc3ccccc3c2)o1 | -0.0853 | 0.0929 | -0.135 | -0.545 | 0.03 | -0.184 | -0.136 | -0.219 | 0.407 | 0.687
2 | CC(C)C[C@@H]1NC(=O)[C@@H]2C[C@H](C(=O)NCCCCN(C)C)[C@H](c3ccc(O)cc3)N2C1=O | -0.256 | -0.556 | -1.58 | -0.685 | 0.33 | -0.0977 | -0.0553 | -0.0791 | 0.864 | -0.318
3 | C=C(C(=O)CC[C@H](OC(=O)c1cccnc1)c1ccccc1OCCO)C(C)C | 1.05 | -2.71 | 0.753 | -0.62 | -1.24 | 0.121 | -0.0035 | -0.176 | 1.99 | 0.892
4 | COc1ccccc1CN1C(=O)c2ccccc2[C@](Cc2ccccc2I)(C(=O)NC2CC2)[C@@H]1c1ccc(CO)cc1 | 1.43 | -1.93 | 0.471 | 0.654 | -0.265 | 0.0704 | 0.242 | -0.354 | 1.69 | 1.38
5 | CC(C)[Si]1(C(C)C)O[C@@H](c2ccccc2)c2cc(-c3ccc(-c4ccc(Cl)c(Cl)c4)o3)nc(CCc3ccccc3)c21 | 0.0027 | -2.07 | -1.32 | -0.411 | 0.873 | -0.152 | 0.0141 | -0.0118 | -0.193 | -1.17
6 | COCCOC(=O)N1C(=O)[C@@]2(c3cc(C#CCC(C(=O)OC)C(=O)OC)ccc31)[C@H](c1ccccc1OCCO)N1[C@H](c3ccccc3)[C@H](c3ccccc3)OC(=O)[C@H]1[C@@H]2C(=O)Nc1nc2ccccc2s1 | 0.678 | -1.11 | 0.691 | 1.29 | 0.522 | -0.0134 | -0.0146 | 0.185 | 1.99 | 2.06
7 | CCCC[C@@H]1C[C@H]1[C@@H](NC(=O)c1ccco1)c1ccccc1 | -1.35 | -2.26 | -2.75 | -0.352 | 0.479 | -0.258 | 0.108 | -0.218 | -1.63 | -0.703
8 | COc1cc(NN2C(C(O)c3ccccc3)C=CC3C(=O)N(c4ccccc4)C(=O)C32)cc(OC)c1OC (stereo not given) | 1.49 | -1.28 | 0.265 | 1.36 | -0.356 | 0.216 | 0.302 | 0.539 | 0.804 | 0.585
9 | COCCOC(=O)N1C(=O)[C@@]2(c3cc(C#CC4=CCCCC4)ccc31)[C@H](C(=O)N1CCN(c3ncccn3)CC1)[C@H]1C(=O)O[C@H](c3ccccc3)[C@H](c3ccccc3)N1[C@@H]2c1ccc(OCCO)cc1 | 0.973 | -1.46 | 0.819 | 0.585 | -0.252 | 0.0026 | -0.229 | 0.749 | 1.48 | 0.229
10 | CCOC(=O)C[C@H]1[C@H](OC(=O)c2ccccc2-c2ccccc2)[C@@H](NC(=O)c2ccc(-c3ccccc3)cc2)c2cc(OCCCO)ccc2N1C(=O)c1ccccc1 | 1.26 | -1.81 | 0.572 | 0.455 | -0.361 | -0.16 | -0.282 | 0.0273 | 0.539 | 0.57
